Results on 16 molecules are retold here after PubChem BioAssay (EPA / NIEHS).

The source made the active and inactive calls. How the source made its calls: active means hit-call score of the fitted dose curve at least 0.9, where 1 is the maximum; inactive means score below 0.9.

By AC50 is commonly meant the midpoint of the concentration-response curve, whichever way the signal moves.

Read-out in the assay: Intercellular Adhesion Molecule 1 (ICAM1), ICAM1 (gene 3383)
The experiment in a line: LTEA_HepaRG_ICAM1: Life Technologies and Expression Analysis (LTEA) Assay for Intercellular Adhesion Molecule 1 (ICAM1) using HepaRG (AID 2283507). The conditions noted are these: mRNA level, 48 h; actives raise or lower the signal. As for the experimental part: LTEA_HepaRG is a cell based, multiplexed-readout assay that uses HepaRG, a human liver cell line, with measurements taken at 48 hours after chemical dosing on a 96-well plate.LTEA_HepaRG_ICAM1 is one of 102 assay component(s) measured in the LTEA HepaRG cell culture assay. It is a marker of Fibrosis.Data from the assay component LTEA_HepaRG_ICAM1 was analyzed into 1 endpoint. This assay endpoint, LTEA_HepaRG_ICAM1, was analyzed with bidirectional fitting relative to DMSO as the negative control and baseline of activity. Using a type of inducible reporter, measures of mRNA induction for gain or loss-of-signal activity can be used to understand regulation of transcription factor activity. To generalize the intended target to other relatable targets, this assay endpoint is annotated to the cell adhesion molecules intended target family, where the subfamily is Immunoglobulin CAM.
A total of 1060 chemcials from the ToxCast library were tested in eight-point concentration-response experiments. Cell culture and cytotoxicity assays were conducted at Thermo Fisher Scientific's Custom Services facility (Madison, WI). A single lot of human HepaRG cells (Thermo Fisher Scientific, Frederick, MD) was used for the cell culture experiments. 96-well format collagen type I coated plates of human HepaRG cells were prepared using established methods. Briefly, cryopreserved HepaRG cells were thawed, plated at a density of approximately 100,000 cells/well in HepaRG Thaw, Plate, and General Purpose media (HPRG770, Thermo Fisher Scientific), and incubated for 48 hours. 0.5% DMSO was selected as vehicle control to balance the requisite need of DMSO in HepaRG cultures to maintain differentiation (for example, baseline metabolism, proportions of hepatocytes vs. cholangiocytes), while enabling further hepatic receptor pathway activation (for example, PXR and CAR) in response to chemical exposure. 48 hours after plating, the culture medium was replaced with HepaRG Serum-Free Incudtion Media. Cells were exposed to each test chemical in duplicate and maintained in CO2 incubators for another 48 hours. Chemical plates were thawed to room temperature and 200x concentrations of treatment groups were prepared. 8-point conentration-reponse curves were made with the highest exposure at 100 uM, followed by half-log dilutions, all in 0.5% DMSO. Each test plate contained variouse controls, induction positive controls (1mM phenobarbital), cytotoxicity positive controls ([…] aflatoxin B1), vehicle controls (0.5% DMSO), and total lysis controls (0.5% DMSO). Cell morphology images were taken using an Essen IncuCyte FLR automated microscope, with six 96-well plates imaged in about 24 minutes. Images were captured and exported and JPEG files. Spent culture media was transfered to black-well plates for the LDH assay, and remaining media was sorted at -80 C for later use. Cells were treated with RLT buffer and frozen until shipped for gene expression analysis. Total RNA was isolated from the cell suspension in 75 uL of Buffer RLT (Qiagen, Germantown, MD 20874) by Quintiles/Expression Analysis (Durham, NC) using a custom isolation procedure. Total RNA from each plate well was transferred to a preamplification plate. Fluidigm's 96.96 Dynamic ArrayTM (Fluidigm, Amsterdam, the Netherlands) technology was used for gene expression analyses by quantitative reverse transcription polymerase chain reaction (qRT-PCR, performed by Quintiles/Expression Analysis, Durham, NC)89. Standard TaqManTM Assays (Applied Biosystems/ThermoFisher Scientific, Foster City, CA) were used to assess the expression of 93 genes selected based on their selectivity and sensitivity to important hepatic receptors known to be modulated by environmental chemicals; importance in human hepatocyte functionality; and hepatotoxicity. […]
For the molecule `OCC(CO)(CBr)CBr`, the molecule was called inactive. On to `CCCCc1oc2ccccc2c1C(=O)c1cc(I)c(OCCN(CC)CC)c(I)c1`, for which the AC50 was 59.5 µM (active). With `CCCCC(CC)C(=O)O` (stereo unspecified), the call was inactive. Take `O=C1NS(=O)(=O)c2ccccc21`: the outcome was inactive. Same read-out and setting: to `CCC(C)c1ccccc1O` (stereo unspecified) belongs “inactive”.

Consider `N=C(N)c1ccc(OCCCCCOc2ccc(C(=N)N)cc2)cc1`, for which the AC50 was 10.9 µM (active). As to `O=C(CCCN1CCC(O)(c2ccc(Cl)cc2)CC1)c1ccc(F)cc1`, the AC50 is 75 µM (active). Regarding `CCCCC=O`, the result was inactive. Still for that read-out and setting: next, `CN(Cc1cnc2nc(N)nc(N)c2n1)c1ccc(C(=O)N[C@@H](CCC(=O)O)C(=O)O)cc1`: “inactive”; `CCCCCCCCCCCCCCC`: “inactive”; `CC(=O)Nc1ccc(O)cc1`: “inactive”.

`CCCCCCCCCCCCOS(=O)(=O)O`: the molecule was called inactive. For the molecule `CS(=O)(=O)c1ccc([C@@H](CC2CCCC2)C(=O)Nc2cnccn2)cc1Cl`, the AC50 is 73.7 µM (active). Turning to `O=C(c1ccccc1)c1ccccc1`, the molecule was classed as inactive. On the same count and under the same terms, next, `Cc1[nH]nc2c1N=C(c1ccccc1Cl)c1cc([N+](=O)[O-])ccc1N2`: “inactive”; `CN(C)CCOC(c1ccccc1)c1ccccc1`: “inactive”.
